Measurements from ChEMBL document CHEMBL1157539, “Thousands of chemical starting points for antimalarial lead identification” (Nature, 2010).
Over roughly 13,000 compounds, “IFI” has its median near 4; the highest 2% begin near 17. The full list was thinned out, with the highest values kept by preference.

Assay: GSK_TCMDC: Inhibition Frequency Index (IFI). The number of non-kinase HTS assays where a compound showed > 50 % inhibition, expressed as a percentage of the number of such assays in which the compound was tested
Assay type: functional
In the case of `COc1ccc2ccccc2c1CCCCN1CCN(CC(c2ccc(F)cc2)N2CCN(C3CCCC3)CC2)CC1` (stereo not drawn), the IFI is reported as 12.8%.
Work on `CCCCCCOc1ccc(/C(N)=N\Cc2ccccc2)c2c1CCCC2` yielded an IFI of 13.3%.
`CCc1ccc(CN2CCC(CNC(=O)c3cc(-c4cccc(Cl)c4)cs3)C2)cc1` (stereo not drawn) gave an IFI of 8.16%.
For `Fc1cccc(C=NN=c2cc[nH]c3ccc(C(F)(F)F)cc23)c1`, the IFI was 0%.
For `NOCCCCOc1ccc(Cl)cc1`, the IFI was 0%.
In the case of `C#CCNCc1ccc(-c2ccc(-c3nc4cc(C(F)(F)F)ccc4[nH]3)s2)cc1`, the IFI is reported as 8.82%.
For `O=C(/C=C/c1ccc(Cl)cc1)NCCCCCN1CCCN(C(=O)Nc2ccc(Cl)c(C(F)(F)F)c2)CC1`, the IFI was 14.3%.
`COc1ccc2c(NN=Cc3ccc(N(C)C)cc3)ccnc2c1` showed an IFI of 5.8%.
For `OC(CNc1ccnc(Nc2ccc(Cl)cc2)n1)c1cccc(C(F)(F)F)c1` (stereo not drawn), the IFI was 16.3%.
Compound `Cc1cc(N)c2cc(NC(=O)c3cc4ccccc4s3)ccc2n1` has an IFI of 6.12%.
With `CS(=O)(=O)c1cccc2sc(N3CCN(C(=O)c4ccc([N+](=O)[O-])o4)CC3)nc12` the IFI was 4%.
With `CCCCNCc1cc(Cl)c2ccccc2c1O` the IFI was 6.77%.
With `OC(CNc1ccnc(Nc2ccccc2)n1)c1cccc(C(F)(F)F)c1` (stereo not drawn) the IFI was 12.2%.
`CO/C(=C\C=C\c1cc2cc(Cl)c(Cl)cc2[nH]1)C(=O)NCCCNC12CC3CC(CC(C3)C1)C2` gave an IFI of 21.1%.
`CN(C)c1ccc(CN2CCC(NC(=O)c3ccc(-c4cccc(F)c4)s3)CC2)cc1` showed an IFI of 10.5%.
In the case of `CC(C)c1ccc(S(=O)(=O)Nc2cccc(CCN3CCC(N4CCCCC4)CC3)c2)cc1`, the IFI is reported as 9.52%.
In the case of `Cc1cccc(Nc2c(-c3cc(Br)ccc3O)nc3ncccn23)c1`, the IFI is reported as 8.7%.
`Cc1nn(CC(C)C)c2sc(C(=O)Nc3nc(-c4ccccn4)cs3)cc12` gave an IFI of 10%.
With `CN1CCCC(CN2CCN(Cc3cccc(-c4cccc(-c5nc6ccccc6[nH]5)c4)c3)CC2)C1` (stereo not drawn) the IFI was 7.04%.
With `C[C@H](Cc1ccc(CCc2ccc(C[C@@H](C)NC[C@H](O)c3cccc(Cl)c3)cc2)cc1)NC[C@H](O)c1cccc(Cl)c1` the IFI was 21.6%.
In the case of `CC(C)N1CCN(C(CN2CCN(CCCOc3cccc(-c4ccccc4)c3)CC2)c2ccc(F)cc2)CC1` (stereo not drawn), the IFI is reported as 16%.
`FC(F)(F)COc1ccc2ccccc2c1CNCCCCCCNCc1c(OCC(F)(F)F)ccc2ccccc12` showed an IFI of 14.9%.
Work on `Cc1ccc(C)c(S(=O)(=O)Nc2ccc(Br)cc2C(=O)Nc2cccc(C(F)(F)F)c2)c1` yielded an IFI of 21.1%.
For `O=C(Nc1cccc(CN2CCCN(CCc3ccccc3)CC2)c1)c1ccc(Cl)c(Cl)c1`, the IFI was 3.36%.
In the case of `CC(Cc1ccc(OCCN2CCN(c3cccc(C(F)(F)F)c3)CC2)cc1)NCC(O)c1cccc(C(F)(F)F)c1` (stereo not drawn), the IFI is reported as 10.8%.
Compound `Cc1cc(=NN=Cc2cccc(Cl)c2)c2ccc(F)cc2[nH]1` has an IFI of 1.49%.
Compound `O=C(NC1CCN(CCCc2ccccc2)CC1)c1ccc(-c2cccc(C(F)(F)F)c2)s1` has an IFI of 17.2%.
Compound `O=C(Cc1ccccc1)NC(c1ccco1)c1cc(Cl)c2cccnc2c1O` (stereo not drawn) has an IFI of 8%.
In the case of `COc1cccc(CCNc2nc(NCc3ccccc3)c3cc(OC)c(OC)cc3n2)c1`, the IFI is reported as 5.93%.
For `C=CCOC(=O)N1CCC(CNCc2ccc(-c3cccc(-c4nc5cc(F)ccc5[nH]4)c3)cc2)C1` (stereo not drawn), the IFI was 2.91%.
In the case of `CCc1cc(COc2ccc(CNCCC(C)C)cc2I)c(OCc2ccccc2)c(COc2ccc(CNCCC(C)C)cc2I)c1`, the IFI is reported as 14.3%.
`CCN(CC)CCN(Cc1ccc(-c2ccc(C(F)(F)F)cc2)cc1)C(=O)Cn1c(CCc2c(F)cccc2F)nc(=O)c2ccccc21` gave an IFI of 11.7%.
`CCC(CC)CN1C(=O)C(c2ccccc2)(c2ccccc2)N=C1N` gave an IFI of 3.7%.
Work on `Cc1cccc2nc(-c3ccc(-c4ccc(CNCc5ccccc5)cc4)s3)[nH]c12` yielded an IFI of 9.62%.
With `CCCNCc1ccc(-c2ccc(CN(CCOC)C(=O)c3cnc(C)cn3)cc2)nc1` the IFI was 0%.
With `CSc1ccc(CN2CCC(NC(=O)c3ccc(-c4cccc(C(F)(F)F)c4)s3)CC2)cc1` the IFI was 15.2%.
Compound `COc1ccc2ccccc2c1CCCCN1CCN(CC(c2ccc(F)cc2)N2CCC2)CC1` (stereo not drawn) has an IFI of 18.4%.
With `COc1ccc(CNCCCCCCNCc2ccc(OC)c3ccccc23)c2ccccc12` the IFI was 8.21%.
Work on `COc1cccc(C(O)CNc2ccnc(Nc3ccc(Cl)cc3)n2)c1` (stereo not drawn) yielded an IFI of 19.8%.
In the case of `CCN(CC)/C(=N/C(=N)NCc1ccc(Cl)cc1)NCCCCCCN/C(=N\C(=N)NCc1ccc(Cl)cc1)N(CC)CC`, the IFI is reported as 15.1%.
Work on `O=C(Nc1ccc(Br)cc1)c1cc(Br)ccc1NS(=O)(=O)c1cc(C(F)(F)F)cc(C(F)(F)F)c1` yielded an IFI of 19.9%.
`FC(F)(F)COc1ccc(CNCCCCCCNCc2ccc(OCC(F)(F)F)c3ccccc23)c2ccccc12` showed an IFI of 21%.
`Ic1cc(CNC2CCCCC2)ccc1OCc1cccc(COc2ccc(CNC3CCCCC3)cc2I)c1` gave an IFI of 10.1%.
With `O=S(=O)(c1ccccc1)n1ccc2cc(Nc3ncnc4cc(C#C[C@H]5CCCN5)sc34)ccc21` the IFI was 8.57%.
Work on `CN(C)Cc1ccc(-c2cccc(Nc3nccc(NCC(O)c4ccccc4)n3)c2)cc1` (stereo not drawn) yielded an IFI of 11.2%.
In the case of `CCOc1ccc2c(=NN=Cc3ccccc3OC)cc(C)[nH]c2c1`, the IFI is reported as 3.62%.
Work on `O=C(CCc1c[nH]cn1)Nc1ccc(-c2ccc(-c3nc4ccccc4[nH]3)cc2)cc1` yielded an IFI of 3.51%.
In the case of `CC(C)c1ccc(NC(=O)NCC2CCCN(CCCCCNC(=O)/C=C/c3ccc(Cl)c(Cl)c3)C2)cc1` (stereo not drawn), the IFI is reported as 12.1%.
For `NS(=O)(=O)c1ccc(Nc2nccc(-c3c(-c4cccc(NC(=O)c5c(F)cccc5F)c4)nn4ccccc34)n2)cc1`, the IFI was 7.96%.
In the case of `O=C(/C=C/c1ccc(C(F)(F)F)cc1)NCCCCCN1CCCN(C(=O)Nc2ccc(Cl)c(Cl)c2)CC1`, the IFI is reported as 20.4%.
`N#Cc1cccc(NC(=O)Nc2ccc(-c3cccc(-c4nc5cc(F)ccc5[nH]4)c3)cc2)c1` gave an IFI of 4.04%.
In the case of `Cc1cc(=NN=CC=Cc2ccccc2)c2cc(F)ccc2[nH]1`, the IFI is reported as 0.75%.
In the case of `CN(C)Cc1cccc(-c2ccc(Nc3nccc(NCC(O)c4ccccc4)n3)cc2)c1` (stereo not drawn), the IFI is reported as 17.2%.
Compound `Nc1ccc2[nH]cc(C3CCN(CCC4CCN(C(=O)/C=C/c5ccc(Cl)c(Cl)c5)CC4)CC3)c2n1` has an IFI of 8.76%.
Work on `COc1c(CNCCCCCCNCc2cc(Cl)c3ccccc3c2OC)cc(Cl)c2ccccc12` yielded an IFI of 19.4%.
`O=C(/C=C/c1ccc(Cl)c(Cl)c1)NCCCCCCN1CCCN(C(=O)Nc2ccc(C(F)(F)F)cc2)CC1` showed an IFI of 12.3%.
For `O=C(Nc1cc(C(F)(F)F)cc(C(F)(F)F)c1)c1cc(C(F)(F)F)cc(C(F)(F)F)c1`, the IFI was 3.65%.
Work on `Fc1ccc2[nH]c(-c3cccc(-c4ccc(CN5CCN(c6ccncc6)CC5)cc4)c3)nc2c1` yielded an IFI of 5.63%.
`Cc1cc(NCCC(=O)NCCc2ccccc2)nc(NCCc2ccc(F)cc2)n1` gave an IFI of 4.55%.
With `Cc1cccc2nc(-c3cccc(-c4cccc(NC(=O)c5csnn5)c4)c3)[nH]c12` the IFI was 2.7%.
With `N#Cc1ccc(CN2CCCN(Cc3cccc(NC(=O)c4ccc(-c5ccccc5)cc4)c3)CC2)cc1` the IFI was 8.28%.
With `COc1cc2nc(NCCn3cccn3)nc(NCCc3ccccc3)c2cc1OC` the IFI was 4.23%.
`COc1ccc2ccccc2c1CCCCN1CCN(CC(c2ccc(F)cc2)N2CCN(C(C)C)CC2)CC1` (stereo not drawn) showed an IFI of 14.7%.
`COc1ccc(CNCc2cccc(-c3ccc(-c4nc5ccccc5[nH]4)s3)c2)cc1` showed an IFI of 7.69%.
`CC(C)(C)c1ccc(CN2CCC(NC(=O)c3ccc(-c4cccc(C(F)(F)F)c4)s3)CC2)cc1` showed an IFI of 13%.
Work on `CC(Cc1ccc(OCCN2CCN(c3ccc(Cl)cc3)CC2)cc1)NCC(O)c1cccc(C(F)(F)F)c1` (stereo not drawn) yielded an IFI of 18.1%.
For `Oc1ccc2nc(NCCCc3ccccc3)nc(NCCc3ccccc3)c2c1`, the IFI was 14.1%.
Compound `COc1ccc(CNC(=O)c2cnc3c(O)cccc3c2Nc2cccc(NC(=O)c3ccc(F)cc3)c2)cc1` has an IFI of 6.98%.
In the case of `COc1ccccc1CCNc1nc(C)cc(N[C@@H](Cc2ccccc2)C(=O)NCCCOC(C)C)n1`, the IFI is reported as 0%.
For `O=C(/C=C/c1ccc(C(F)(F)F)cc1)NCCCCCN1CCN(C(=O)Nc2ccc(Cl)c(Cl)c2)CC1`, the IFI was 13.7%.
In the case of `O=[N+]([O-])c1ccc(N/C(=N\c2ccccc2Br)NC2CCCc3ccccc32)c(O)c1` (stereo not drawn), the IFI is reported as 4.17%.
For `CO/C(=C\C=C\c1cc2cc(Cl)c(Cl)cc2[nH]1)C(=O)NCCCCN1CCN(c2ccccc2OC)CC1`, the IFI was 19.1%.
For `CCc1c(C)nc(-n2nc(C)cc2NC(=O)C(CC)c2ccccc2)[nH]c1=O` (stereo not drawn), the IFI was 11.8%.
`FC(F)(F)COc1c(CCNCCCCNCCc2ccc3ccccc3c2OCC(F)(F)F)ccc2ccccc12` showed an IFI of 19.3%.
`CCN(CC)Cc1cccc(-c2cc3c(-c4ccc(C(=O)O)c(C(C)C)c4)ccnc3[nH]2)c1OC` showed an IFI of 0%.
In the case of `O=C(NC1CCN(Cc2cccc(C(F)(F)F)c2)CC1)c1ccc(-c2cccc(C(F)(F)F)c2)s1`, the IFI is reported as 12.7%.
In the case of `N=C1C=C(N)C(=O)c2ccccc21`, the IFI is reported as 20.8%.
Compound `O=C(Nc1ccc(Br)cc1)c1cc(Br)ccc1NS(=O)(=O)c1ccc(C(F)(F)F)cc1` has an IFI of 25%.
Compound `CCOC(=O)c1ccc(NC(=O)N[C@H]2CCN(CCCCCNC(=O)/C=C/c3ccc(Cl)c(Cl)c3)C2)cc1` has an IFI of 7.91%.
With `O=C(Nc1cccc(Cl)c1)c1cnc(N2CCN(c3ccncc3)CC2)c(Cl)c1` the IFI was 16.7%.
`Oc1ccc(-c2cc(COc3ccccc3C(F)(F)F)c(C3=CCNCC3)cc2COc2ccccc2C(F)(F)F)cc1` gave an IFI of 17.3%.
`CN(C)CCCNCc1ccc(-c2ccc(F)c(Cl)c2)o1` gave an IFI of 6.94%.
Compound `Cc1cc(Cl)c(Cl)cc1NC(=O)Nc1cccc(C(F)(F)F)c1` has an IFI of 6.52%.
Compound `O=C(O)c1cccnc1Sc1ccc(Cl)cc1` has an IFI of 0%.
`CCCCCCSc1nnc(COc2cccc3ccccc23)n1-c1ccc(OC)cc1` showed an IFI of 5.43%.
Compound `O=C(Nc1cccc(C(F)(F)F)c1)c1ccc(S(=O)(=O)NCC2CCCN(CC3CCCCC3)C2)cc1` (stereo not drawn) has an IFI of 5.1%.
For `N=C(NCCCc1ccccc1)c1cccc(C(=N)NCCCc2ccccc2)n1`, the IFI was 1.47%.
`Cc1ccccc1CCNC(=O)c1cnc(N2CCN(c3ccncc3)CC2)c(Cl)c1` gave an IFI of 20.8%.
